Only some compounds are listed: those with a hit (about 0.4% of all), similar ones and a draw of the others.
Rac1 mut GTP: alters GTP binding to activated mutant human Rac1. P63000. GST-Rac1 activated beads, fluorescent GTP binding, flow cytometry; actives lie on both sides; 100% means binding = to untreated wells. percent activity (GTP binding), % at 10 µM. 190,000 compounds, 0.11% hits;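 active means GTP binding at least 20 percentage points away from the 100% baseline, in either direction, so actives lie on both sides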
HRas wt GTP bind: changes GTP binding to wildtype human HRas | GST-Ras wt beads, Bodipy-FL-GTP binding, flow cytometry; actives lie on both sides | GTP binding activity, % at 10 µM | 190,000 compounds, 0.14% hits;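 active means GTP binding activity at least 20% away from the 100% baseline, either lowered as inhibitor or raised as activator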;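 further: 0% = unlabeled GTP competition control and 100% = no-compound control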
Target sequence (P01112 whole entry, looked up): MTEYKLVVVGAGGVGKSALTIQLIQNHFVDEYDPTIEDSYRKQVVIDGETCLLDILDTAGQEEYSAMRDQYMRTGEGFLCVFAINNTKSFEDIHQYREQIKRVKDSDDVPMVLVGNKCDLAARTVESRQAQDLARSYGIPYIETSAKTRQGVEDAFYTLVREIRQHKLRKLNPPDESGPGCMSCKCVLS
Cdc42 wt GTP: human Cdc42 wildtype GTP binding change, either direction; P60953; GST-Cdc42 beads, Bodipy-GTP binding, flow cytometry; actives lie on both sides; percent activity (GTP binding), % at 10 µM; 190,000 compounds, 0.2% hits;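 active means percent activity GTP binding at least 20 points away from the 100% baseline, either down as inhibitor or up as activator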;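 further: median bead fluorescence of bound Bodipy-FL-GTP at 100 nM; 0% = excess unlabeled GTP control and 100% = no compound control; below 100% means less GTP binding so inhibitor and above means activator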
Rab7 wt modul: modulators of GTP binding to dog Rab7 wildtype GTPase | AID 758 | GST-Rab7 beads, fluorescent GTP binding, flow cytometry; actives lie on both sides; untreated = 100%, excess cold GTP = 0% | 190,000 compounds, 0.055% hits | GTP binding activity (percent of control), % at 10 µM;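 active means fluorescent GTP binding to Rab7 beads changed by at least 20 points from the 100% baseline, either direction, mostly lower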;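 further: median green fluorescence of bound Bodipy-FL-GTP per Rab7 bead population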
Rab2A wt mod: changes GTP binding to wildtype dog Rab2A, up or down | P61105 | GST-Rab2 wt beads, Bodipy-GTP binding, flow cytometry | GTP binding activity, % at 10 µM | 190,000 compounds, 0.19% hits | AID 760;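 active means GTP binding activity at least 20 points away from 100%, either lowered or raised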;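 further: 0% = beads with excess unlabeled GTP and 100% = no-compound control corrected for plate trend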
Rac1 wt modul: human Rac1 wildtype GTP binding, inhibitors and activators; P63000; GST-Rac1 beads, fluorescent GTP binding, flow cytometry; actives lie on both sides; 0 = cold GTP competed, 100 = untreated; GTP binding activity (% of control), % at 10 µM; 190,000 compounds, 0.27% hits;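 active means GTP binding activity at least 20 points away from the 100% control level, either lower or higher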
* hit, by the source's call; [ ] = remark or other dose.

SMILES	Rac1 mut GTP	HRas wt GTP bind	Cdc42 wt GTP	Rab7 wt modul	Rab2A wt mod	Rac1 wt modul
Cc1ccc(Cn2c(=N)c(C(=O)NCc3ccco3)cc3c(=O)n4ccccc4nc32)cc1	96	98	98	100	100	101
COc1cc2[nH]c(=S)n(CC3CCCO3)c(=O)c2cc1OC (stereo unspecified)	99	104	104	104	105	104
Cc1cc(NC(=O)CN2CCc3ccccc3C2)nc2c1c(=O)oc1ccccc12	93	92	94	95	92	92
CCOc1ccc(NCc2ccccc2OCc2cccc(F)c2)cc1	115	114	115	106	113	129*[activator]
COc1ccc(-c2nn3c(-c4ccco4)nnc3s2)cc1OC	82	68*	68*	88	71*	70*
Cc1sc2nc3c4ccccc4c(NCc4ccco4)nn3c(=O)c2c1C	85	76*	75*	87	74*	83
O=c1c2ccc([N+](=O)[O-])cc2ncn1CCOc1ccccc1	87	81	84	95	79*	76*
CCN1C(c2ccccc2)=C(c2ccccc2)S/C1=C/C=C1\SC(=S)N(C)C1=O	69*	66*	67*	72*	71*	71*
Fc1ccccc1-c1csc(=Nc2cccnc2)n1CCCn1ccnc1	100	100	104	101	101	105
Cn1c(=O)c2c(nc(N/N=C/c3ccco3)n2C)n(C)c1=O	85	85	83	90	83	74*
COc1cccc(NC(=O)COC(=O)/C=C/c2ccc(Cl)cc2Cl)c1	80	82	79*	86	79*	77*
O=C(CCCCCNc1nc(=S)[nH]c2ccccc12)NCCc1ccc(Cl)cc1	92	92	91	101	90	87
O=C(COc1ncnc2cc([N+](=O)[O-])ccc12)NC(=O)NC1CCCCC1	89	85	80	90	79*	75*
Cc1ccc(C)c(CSc2ncccc2C(=O)O)c1	126*[activator]	113	132*[activator]	114	114	144*[activator]
CCOC(=O)N1CCN(CC(=O)Nc2ccc(C)c(Br)c2)CC1	94	96	98	97	96	96
CN(C(=O)Cn1cccc1C1=NC(c2ccccc2)CO1)c1ccccc1 (stereo unspecified)	99	99	97	100	100	101
Cc1ccccc1C(=O)N1CCN=C1SCc1ccc([N+](=O)[O-])cc1	97	96	97	93	96	95
Cc1ccc(C)n1N1C(=O)/C(=C\c2ccc(Cl)cc2)SC1=S	91	95	92	96	92	92
CC(C)c1nc2sc3c(=O)[nH]c(=S)[nH]c3c2c2c1CCC2	96	97	100	101	93	98
Cc1ccc(-c2nnc3c4ccccc4c(C)nn23)cc1S(=O)(=O)N1CCN(CCO)CC1	95	85	82	86	79*	88

Assay outcomes from PubChem.
